Test results from ChEMBL document CHEMBL3988442, “University of Dundee, Small-Polar-MMV Screening Library” (2021).
For some assays here: Potency and affinity values are given separately.

Columns and labels:
Set-up in all cases: scale not given: direction of the effect not stated beside the values
[1] = target: Protein translocase subunit SecA (Escherichia coli (strain K12)) (UniProt P10408); experiment: Assay to Identify E. coli SecA ATPase Inhibitors; type: functional; conditions: 30 µM
[2] = target: T1, Ubiquitin-activating enzyme e1, putative (Leishmania donovani (strain BPK282A1)) (UniProt E9BSI1); experiment: Leishmania donovani Ubiquitin Activating Enzyme (LdE1); type: functional; conditions: 30 µM
T1 sequence (whole entry): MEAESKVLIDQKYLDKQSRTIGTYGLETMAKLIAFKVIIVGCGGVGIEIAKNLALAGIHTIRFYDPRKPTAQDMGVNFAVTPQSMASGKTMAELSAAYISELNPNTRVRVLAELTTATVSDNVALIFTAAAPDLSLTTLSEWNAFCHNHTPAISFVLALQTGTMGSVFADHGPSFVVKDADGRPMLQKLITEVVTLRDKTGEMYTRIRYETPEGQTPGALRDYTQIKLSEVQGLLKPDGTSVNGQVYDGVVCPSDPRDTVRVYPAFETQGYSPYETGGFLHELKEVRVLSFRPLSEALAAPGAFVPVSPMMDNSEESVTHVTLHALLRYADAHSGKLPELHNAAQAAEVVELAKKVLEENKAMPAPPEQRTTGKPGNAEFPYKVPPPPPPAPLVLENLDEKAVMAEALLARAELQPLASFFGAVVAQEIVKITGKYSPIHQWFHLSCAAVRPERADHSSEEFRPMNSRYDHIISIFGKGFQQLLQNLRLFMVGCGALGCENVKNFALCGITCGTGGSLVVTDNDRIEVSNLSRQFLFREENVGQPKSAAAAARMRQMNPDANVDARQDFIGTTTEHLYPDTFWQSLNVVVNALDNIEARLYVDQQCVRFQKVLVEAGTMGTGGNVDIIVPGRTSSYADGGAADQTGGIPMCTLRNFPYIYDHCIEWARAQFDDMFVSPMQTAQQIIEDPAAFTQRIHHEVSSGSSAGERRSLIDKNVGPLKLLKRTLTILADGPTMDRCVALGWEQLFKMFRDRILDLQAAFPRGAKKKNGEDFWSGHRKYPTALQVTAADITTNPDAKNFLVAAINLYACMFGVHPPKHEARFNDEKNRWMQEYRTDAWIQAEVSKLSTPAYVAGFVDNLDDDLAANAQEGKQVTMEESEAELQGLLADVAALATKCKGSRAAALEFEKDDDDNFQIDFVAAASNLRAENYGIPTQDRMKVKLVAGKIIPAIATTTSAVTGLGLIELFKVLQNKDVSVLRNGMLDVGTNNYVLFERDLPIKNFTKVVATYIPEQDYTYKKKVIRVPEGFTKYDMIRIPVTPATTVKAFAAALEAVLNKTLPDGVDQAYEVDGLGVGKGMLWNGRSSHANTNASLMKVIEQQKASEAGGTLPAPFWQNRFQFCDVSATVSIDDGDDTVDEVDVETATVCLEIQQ

[3] = target: AMP-activated protein kinase, AMPK (Homo sapiens) (UniProt P54646+O43741+P54619+Q9UGJ0+Q9Y478+Q13131+Q9UGI9); experiment: AMP-dependent Kinase enzyme assay. An in vitro enzyme assay that detects ADP turnover that is directly proportional to AMPK activity. This uses naive AMPK that is activated during the assay with MK-8722; type: functional; conditions: 30 µM
[4] = target: Sialic acid-binding Ig-like lectin 9 (Homo sapiens) (UniProt Q9Y336); experiment: Hs-Siglec9 ALPHAscreen SOP 20170721; conditions: 10 µM
Sialic acid-binding Ig-like lectin 9 (Homo sapiens), sequence (Q9Y336 whole entry): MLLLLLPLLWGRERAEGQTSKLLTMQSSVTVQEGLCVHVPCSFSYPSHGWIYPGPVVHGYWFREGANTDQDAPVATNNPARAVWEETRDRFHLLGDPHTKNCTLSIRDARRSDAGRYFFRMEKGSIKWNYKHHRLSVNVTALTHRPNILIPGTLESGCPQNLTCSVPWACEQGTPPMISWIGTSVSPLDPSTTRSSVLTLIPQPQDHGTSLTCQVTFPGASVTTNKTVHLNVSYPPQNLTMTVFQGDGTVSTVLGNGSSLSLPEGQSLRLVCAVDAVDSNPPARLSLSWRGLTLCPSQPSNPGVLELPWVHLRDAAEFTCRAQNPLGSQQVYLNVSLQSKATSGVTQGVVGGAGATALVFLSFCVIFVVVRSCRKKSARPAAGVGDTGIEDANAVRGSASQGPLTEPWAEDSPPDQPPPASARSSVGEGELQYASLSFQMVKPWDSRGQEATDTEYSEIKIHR

Trypanosoma cruzi = experiment: Trypanosoma cruzi phosphomannomutase and mannose-1-phosphate guanylyltransferase assay; type: functional; conditions: 10 µM
[5] = target: T2, Arginase-2, mitochondrial (Homo sapiens) (UniProt P78540); experiment: in vitro enzyme assay to detect the production of urea directly proportional to the activity of Arginase II; type: functional; conditions: 33.3 µM; also: in the data most compounds retested in dose-response had high values
T2 sequence (whole entry): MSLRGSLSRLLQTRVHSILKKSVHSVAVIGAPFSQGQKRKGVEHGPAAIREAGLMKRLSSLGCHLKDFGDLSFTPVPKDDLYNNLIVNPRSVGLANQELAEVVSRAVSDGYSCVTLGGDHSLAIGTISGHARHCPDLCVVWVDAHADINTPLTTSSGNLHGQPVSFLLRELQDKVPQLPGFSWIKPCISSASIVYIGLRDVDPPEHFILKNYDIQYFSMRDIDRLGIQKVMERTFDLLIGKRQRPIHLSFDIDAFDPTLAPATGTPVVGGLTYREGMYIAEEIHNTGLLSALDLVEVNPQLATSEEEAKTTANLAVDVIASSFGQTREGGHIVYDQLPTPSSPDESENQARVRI

[6] = target: T3, Proteasome subunit beta (Trypanosoma cruzi) (UniProt O96673); experiment: Trypanosoma cruzi proteasome chymotrypsin-like activity (TcProtChymo) assay.; also: in the data most compounds retested in dose-response had high values; type: functional; conditions: 9.37 µM
T3 sequence (whole entry): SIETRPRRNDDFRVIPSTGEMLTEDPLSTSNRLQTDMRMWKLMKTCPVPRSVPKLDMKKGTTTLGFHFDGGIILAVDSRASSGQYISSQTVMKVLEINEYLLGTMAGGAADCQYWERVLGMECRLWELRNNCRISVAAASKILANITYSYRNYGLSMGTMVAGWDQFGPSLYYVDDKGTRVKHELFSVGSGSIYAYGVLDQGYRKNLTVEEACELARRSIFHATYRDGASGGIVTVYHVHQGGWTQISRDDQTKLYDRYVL

Homo sapiens = species on record: Homo sapiens; experiment: To identify inhibition of the IFN signalling (Jak-Stat) pathway via expression of an eGFP reporter gene under the control of an IFN-stimulated response element (ISRE) containing MxA promoter.; type: functional; conditions: 30 µM
[7] = target: T4, Tyrosyl-tRNA synthetase, putative (Trypanosoma cruzi (strain CL Brener)) (UniProt Q4DSP6); experiment: Trypanosoma cruzi tyrosyl tRNA synthetase (TcYRS) _High Tyrosine SOP; type: functional; conditions: 30 µM; also: in the data most compounds retested in dose-response had high values
T4 sequence (whole entry): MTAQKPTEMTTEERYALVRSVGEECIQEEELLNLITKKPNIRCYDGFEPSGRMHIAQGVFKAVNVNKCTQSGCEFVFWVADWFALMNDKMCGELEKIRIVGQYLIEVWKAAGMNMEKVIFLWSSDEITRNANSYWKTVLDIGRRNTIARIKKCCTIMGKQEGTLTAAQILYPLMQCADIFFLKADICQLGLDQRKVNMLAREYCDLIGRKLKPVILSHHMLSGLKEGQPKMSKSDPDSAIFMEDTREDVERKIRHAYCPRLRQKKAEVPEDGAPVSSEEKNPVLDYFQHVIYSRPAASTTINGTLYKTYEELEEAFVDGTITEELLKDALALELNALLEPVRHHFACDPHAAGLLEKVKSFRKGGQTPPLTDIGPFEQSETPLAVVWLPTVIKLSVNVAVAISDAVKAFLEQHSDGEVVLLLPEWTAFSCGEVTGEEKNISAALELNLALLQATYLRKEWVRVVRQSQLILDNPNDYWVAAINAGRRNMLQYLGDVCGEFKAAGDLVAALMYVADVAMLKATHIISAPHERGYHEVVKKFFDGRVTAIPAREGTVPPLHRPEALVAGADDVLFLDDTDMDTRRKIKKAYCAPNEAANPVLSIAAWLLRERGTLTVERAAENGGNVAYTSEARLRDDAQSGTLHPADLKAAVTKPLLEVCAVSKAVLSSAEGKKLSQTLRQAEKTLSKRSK

[8] = target: T4, Tyrosyl-tRNA synthetase, putative (Trypanosoma cruzi (strain CL Brener)); experiment: Trypanosoma cruzi tyrosyl tRNA synthetase (TcYRS) SOP; type: functional; conditions: 30 µM
[9] = target: Chromo domain-containing protein 1 (Saccharomyces cerevisiae (strain ATCC 204508 / S288c) (Baker's yeast)) (UniProt P32657); experiment: ScCHD-1 Enzyme Inhibition Assay; type: functional; conditions: 30 µM; also: in the data most compounds retested in dose-response had high values
Chromo domain-containing protein 1 (Saccharomyces cerevisiae (strain ATCC 204508 / S288c) (Baker's yeast)), sequence (P32657 whole entry, the tested form may be a part): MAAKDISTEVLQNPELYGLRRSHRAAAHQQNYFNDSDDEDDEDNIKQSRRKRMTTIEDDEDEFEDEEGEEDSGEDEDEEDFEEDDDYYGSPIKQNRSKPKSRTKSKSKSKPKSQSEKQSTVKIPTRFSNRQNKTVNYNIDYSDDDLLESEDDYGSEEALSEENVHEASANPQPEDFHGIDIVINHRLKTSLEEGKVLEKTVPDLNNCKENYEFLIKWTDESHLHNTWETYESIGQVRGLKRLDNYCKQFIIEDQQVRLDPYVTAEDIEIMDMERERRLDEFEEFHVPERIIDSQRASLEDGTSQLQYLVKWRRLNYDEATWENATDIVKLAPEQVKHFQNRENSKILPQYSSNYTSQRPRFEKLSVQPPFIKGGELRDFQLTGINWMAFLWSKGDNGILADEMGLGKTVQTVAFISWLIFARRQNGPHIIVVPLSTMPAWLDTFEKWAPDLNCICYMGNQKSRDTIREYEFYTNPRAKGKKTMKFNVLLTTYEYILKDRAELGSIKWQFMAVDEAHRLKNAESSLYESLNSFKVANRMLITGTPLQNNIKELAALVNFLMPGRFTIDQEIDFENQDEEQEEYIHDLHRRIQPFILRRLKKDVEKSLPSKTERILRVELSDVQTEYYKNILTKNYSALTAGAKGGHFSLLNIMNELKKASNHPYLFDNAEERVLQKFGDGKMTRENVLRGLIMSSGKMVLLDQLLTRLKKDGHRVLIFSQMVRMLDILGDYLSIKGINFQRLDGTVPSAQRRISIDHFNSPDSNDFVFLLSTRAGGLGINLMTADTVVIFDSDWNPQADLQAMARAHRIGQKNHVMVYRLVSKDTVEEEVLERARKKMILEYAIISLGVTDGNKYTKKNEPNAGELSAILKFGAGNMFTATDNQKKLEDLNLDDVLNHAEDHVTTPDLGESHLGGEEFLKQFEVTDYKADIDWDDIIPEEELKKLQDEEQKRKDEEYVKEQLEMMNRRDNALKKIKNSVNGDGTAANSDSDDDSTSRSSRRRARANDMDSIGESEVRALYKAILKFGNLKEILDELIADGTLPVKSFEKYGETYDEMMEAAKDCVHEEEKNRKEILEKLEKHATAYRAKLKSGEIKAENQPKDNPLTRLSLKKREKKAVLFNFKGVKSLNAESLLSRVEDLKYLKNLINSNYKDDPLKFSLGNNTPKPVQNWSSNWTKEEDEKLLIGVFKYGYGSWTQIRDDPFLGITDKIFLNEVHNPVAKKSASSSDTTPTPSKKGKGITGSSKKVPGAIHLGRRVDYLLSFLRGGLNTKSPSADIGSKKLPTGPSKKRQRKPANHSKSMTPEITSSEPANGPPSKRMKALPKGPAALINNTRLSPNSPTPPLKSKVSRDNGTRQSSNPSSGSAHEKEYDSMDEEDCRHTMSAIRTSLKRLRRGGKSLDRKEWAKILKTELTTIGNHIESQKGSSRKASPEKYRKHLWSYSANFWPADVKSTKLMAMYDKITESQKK

Protein translocase subunit SecA (Escherichia coli (strain K12)), sequence (P10408 whole entry): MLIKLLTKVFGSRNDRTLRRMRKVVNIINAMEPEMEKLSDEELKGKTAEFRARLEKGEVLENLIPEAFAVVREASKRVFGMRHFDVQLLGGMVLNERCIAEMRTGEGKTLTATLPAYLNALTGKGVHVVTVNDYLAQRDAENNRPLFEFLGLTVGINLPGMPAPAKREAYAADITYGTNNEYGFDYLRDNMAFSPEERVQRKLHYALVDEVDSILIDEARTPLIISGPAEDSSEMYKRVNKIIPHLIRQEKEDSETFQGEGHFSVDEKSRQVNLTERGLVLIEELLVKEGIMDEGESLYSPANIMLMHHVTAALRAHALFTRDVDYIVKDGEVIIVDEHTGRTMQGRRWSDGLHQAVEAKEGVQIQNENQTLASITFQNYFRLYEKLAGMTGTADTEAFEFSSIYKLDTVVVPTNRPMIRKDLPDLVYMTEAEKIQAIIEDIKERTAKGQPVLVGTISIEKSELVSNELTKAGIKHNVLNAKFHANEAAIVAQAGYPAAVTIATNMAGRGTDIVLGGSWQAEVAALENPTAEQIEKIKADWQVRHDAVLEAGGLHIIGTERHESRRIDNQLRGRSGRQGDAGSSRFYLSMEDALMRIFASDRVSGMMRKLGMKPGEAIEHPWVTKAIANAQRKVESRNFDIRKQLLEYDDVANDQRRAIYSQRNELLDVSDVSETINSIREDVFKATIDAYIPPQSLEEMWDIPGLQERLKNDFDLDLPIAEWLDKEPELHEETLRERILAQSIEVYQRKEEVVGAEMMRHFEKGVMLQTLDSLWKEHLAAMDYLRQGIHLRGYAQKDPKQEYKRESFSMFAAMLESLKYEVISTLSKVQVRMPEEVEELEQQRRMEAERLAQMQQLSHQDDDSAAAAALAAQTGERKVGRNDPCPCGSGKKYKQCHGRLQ

Row | Structure (SMILES) | Percent Effect [1] [%] | Percent Effect [2] [%] | Percent Effect [3] [%] | Percent Effect [4] [%] | Percent Effect (Trypanosoma cruzi) [%] | Percent Effect [5] [%] | Percent Effect [6] [%] | Percent Effect (Homo sapiens) [%] | Percent Effect [7] [%] | Percent Effect [8] [%] | Percent Effect [9] [%]
1 | c1cnc(-c2nc(CNCCn3cccn3)cs2)nc1 | -0.355 | -2.63 | 7.92 | -0.779 | -1.5 | -2.68 | 7.18 | 9.32 | -0.49 | -4.88 | -6.78
2 | Cc1cc(CNc2ccc(C(=O)N3CCCC(C)C3)cc2C)no1 (stereo not given) | -4.07 | 10.4 | 0.477 | -5.45 | -6.18 | -1.42 | 3.72 | 37.9 | 5.83 | 14.6 | -5.48
3 | c1ccc(Cc2noc(CNC3CCc4ncnn4C3)n2)cc1 (stereo not given) | -2.79 | 16.2 | -4.03 | 4.98 | 3.81 | -3.88 | 8.44 | 1.98 | 10.9 | 25.6 | -5.11
4 | O=C(NCCN1CCC(c2cccs2)CC1)Nc1cccs1 | -5.82 | 0 | -3.98 | 20.2 | 4.7 | 1.36 | 14.6 | 10.4 | 12.9 | 17.5 | -2.26
5 | O=C(CCN1CCOC(Cn2cccn2)C1)NC1CCCC1 (stereo not given) | -6.8 | 19 | -3.66 | -3.31 | 3.59 | 0.215 | 15.4 | 4.11 | 8.33 | 5.06 | -15.2
6 | O=C(c1cscn1)N1CCC2(CCN(Cc3nccs3)C2)CC1 | -1.95 | 2.7 | 2.22 | 3.97 | 0.293 | -6.05 | 16.4 | -17.2 | 1.08 | 5.13 | 5.03
7 | CC(C)C(C(=O)N1CCC(N(C)c2cccnn2)CC1)n1cncn1 (stereo not given) | -2.45 | 0 | -10.6 | 4.35 | -3.49 | 4.01 | 9.01 | 11.7 | -0.493 | 1.24 | 6.08
8 | Cn1cc(C(=O)NC2CCN(C(=O)NCC3CCSCC3)CC2)cn1 | -7.28 | 6.33 | 11.5 | 2.29 | -2.15 | 2.37 | 8.75 | 24.4 | 11.5 | 15.2 | 1.7
9 | O=C(NCCNc1cnccn1)N1CCCC1 | -4.38 | 6.33 | 8.17 | -3.74 | -2.56 | 1.94 | 5.15 | 8.14 | 1.04 | 5.06 | -18.6
10 | CCc1ccc(S(=O)(=O)Nc2cn(C)cc(Br)c2=O)cc1 | -3.35 | 5.41 | -3.87 | 18.4 | 4.25 | -0.952 | 11.6 | 6.27 | 2.65 | 12.2 | -5.04
